High-throughput results deposited in PubChem BioAssay by National Center for Advancing Translational Sciences (NCATS).
KB-3-1 cytotox: qHTS assay for MDR1-selective chemotherapeutics: Primary screen using the parental adenocarcinoma cell KB-3-1 | KB-3-1 viability, CellTiter-Glo ATP luminescence, 72 h | Potency, µM (top dose mostly 46.1 µM), most hits filed as cytotoxic | 1.4% of 400,000 active | AID 1347075, 2019; note: potency is the fitted concentration of half-maximal effect; nearly all actives have a fitted effect of over 60% in size
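KB-3-1 cells, DMEM (no phenol red) + 10% FBS; compound by pin transfer, 72 h, 37 °C. Readout: CellTiter-Glo luminescence after 10 min. Data normalized, curve-fitted.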
A549 viability: Nrf2 qHTS screen for inhibitors: counterscreen for cytotoxicity; A549 ARE-Fluc cells, CellTiter-Fluor viability, 18-24 h; Potency, µM (top dose mostly 46 µM), without a hit: at the highest dose activity change, negative = cytotoxicity, hits mostly inhibitors; 0.16% of 390,000 active; note: potency is the fitted concentration of half-maximal effect
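A549 ARE_Fluc cells in 5% FBS OPTI-MEM were exposed to compounds in concentration-response for 18-24 h at 37 deg C. Viability was read by CellTiter-Fluor fluorescence (Ex 405/Em 525) after 30 min, before the luciferase read.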
PI4K2A block: qHTS for small molecular inhibitors of PI4K2A; activity change, negative = inhibition, % at 76.9 µM; AID 1346378, 2018; 0.13% of 420,000 active; purified PI4K2A, ADP-Glo luminescence, 1 h; active compounds read low; in the data active = activity change below about -50%; inconclusive = mostly about -30% to -49%;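 note: -100% = wells without enzyme as full effect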
Target sequence (Q9BTU6 whole entry, looked up): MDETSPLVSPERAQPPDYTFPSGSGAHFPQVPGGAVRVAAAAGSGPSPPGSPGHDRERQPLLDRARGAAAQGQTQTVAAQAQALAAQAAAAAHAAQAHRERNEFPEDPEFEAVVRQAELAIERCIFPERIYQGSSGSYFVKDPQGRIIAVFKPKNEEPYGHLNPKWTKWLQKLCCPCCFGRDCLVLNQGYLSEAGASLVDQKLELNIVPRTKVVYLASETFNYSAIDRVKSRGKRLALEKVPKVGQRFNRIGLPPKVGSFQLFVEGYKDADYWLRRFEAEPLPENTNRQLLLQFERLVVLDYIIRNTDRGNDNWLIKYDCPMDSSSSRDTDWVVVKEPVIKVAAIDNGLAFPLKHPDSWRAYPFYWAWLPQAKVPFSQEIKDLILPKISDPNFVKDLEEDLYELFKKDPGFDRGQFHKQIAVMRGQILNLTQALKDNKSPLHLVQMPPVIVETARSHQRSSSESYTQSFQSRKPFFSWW
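PI4K2A activity was measured by ADP-Glo luminescence: enzyme (4 ug/mL stock) and phosphatidylinositol (1.2 mM stock) in Tris pH 7.5/MgCl2/EGTA/Triton X-100 buffer were reacted with ATP (300 microM stock) for one hour at ambient temperature.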
Nrf2 block: Nrf2 qHTS screen for inhibitors. A549 ARE-Fluc reporter, luciferase luminescence, 18-24 h. Potency, µM (series often up to 46 µM), without a hit: at the top dose activity change, negative = inhibition, usual class: inhibitors. 2.1% of 360,000 active; note: potency is the fitted concentration of half-maximal effect; nearly all actives have a fitted effect of over 60% in size
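Nrf2 function is reported as luminescence of an ARE-controlled luciferase in A549 cells. Compounds were tested at several concentrations, and a CellTiter-Fluor read on the same wells flagged cytotoxicity.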
Giardia kill: Small Molecules that selectively kill Giardia lamblia: qHTS; Giardia lamblia trophozoite viability; activity change, % at 7.66 µM, hits read low; 0.15% of 340,000 active; AID 540267, 2011; in the data active = activity change below about -80%; inconclusive = between about -30% and that limit;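 note: parasites exposed to compound for two days anaerobically before the ATP read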
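Compounds were tested on trophozoites seeded at 100 cells/well and held 48 hrs at 37 deg C anaerobically. An ATP-based luminescent kit measured the remaining live cells.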
KB-V1 cytotox: qHTS assay for MDR1-selective chemotherapeutics: Primary screen using the drug-selected MDR subline cells KB-V1; KB-V1 MDR cells viability, CellTiter-Glo, 72 h; Potency, µM (highest dose often 46.1 µM), actives largely listed as cytotoxic; 3.4% of 400,000 active; AID 1347076, 2019; note: potency is the fitted concentration of half-maximal effect; nearly all actives have a fitted effect of over 60% in size
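Potencies derive from concentration-effect curves fitted to normalized luminescence (CellTiter-Glo) of KB-V1 cells treated for 72 h at 37 degrees C in phenol-red-free DMEM containing 10% FBS.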
The depositor's hits bear a star; i = inactive; ? = inconclusive; · = no result shown; [ ] = dose if it differs, or a comment. Sampled rows, rich in hits. Any-hit rate of the full collection: about 5.7%. Unless noted, calls come from the whole dose curve; as a rule, active = well fitted curve in the direction sought with a large enough effect; inconclusive = small, poorly fitted or top-dose-only effect, or another doubt; inactive = no such curve, though single readings can be large; an effect the other way counts as inactive or inconclusive. Unless noted, % is set by controls: 0 for no effect and ±100 for the full control effect.

SMILES | KB-3-1 cytotox | A549 viability | PI4K2A block | Nrf2 block | Giardia kill | KB-V1 cytotox
COc1ccc(C=NNC(=S)NC23CC4CC(CC(C4)C2)C3)cc1OC | ? | -9% | -5 | ? | 17 | 2.9µM*
CC(C)(C)c1ccc(OCCOCCn2c(-c3ccc(Cl)cc3)nc3ccccc3c2=O)cc1 | i | 25% | -3 | 5% | · | i
COC(=O)CN1C(=O)CSc2ccc(S(=O)(=O)Nc3cccc(Cl)c3C)cc21 | · | 15% | -4 | ? | · | ·
CN1CCN(S(=O)(=O)c2ccc([N+](=O)[O-])cc2)CC1 | i | ? | 1 | -5% | -14 | i
CC(C)c1nn2c(=O)cc(COC(=O)c3cccc(NC(=O)CCc4ccccc4)c3)nc2s1 | · | -4% | 1 | · | · | ·
O=C(CSc1ncnc2sc3c(c12)CCCC3)NC1CCS(=O)(=O)C1 (stereo not drawn) | i | 4% | 1 | -21% | 7 | 9.2µM*
COc1cc(OC)cc(-n2c(=O)c3ccccc3n(Cc3ccccc3C#N)c2=O)c1 | i | -12% | 2 | 8%[9.27 µM] | · | i
COc1cc(C(=O)NCCCN(C)C)ccc1OCC(=O)Nc1cccc(C(F)(F)F)c1 | i | 1% | 3 | -4% | 0 | i
COc1ccccc1C(=O)NCc1nc2cccnc2n1Cc1ccc(F)cc1 | · | 5% | 0 | · | · | ·
CCOc1ccc(CN(C)CC(=O)Nc2ccc([N+](=O)[O-])cc2Cl)cc1 | i | 17% | 3 | -13% | -9 | 16µM*
CCOc1ccc2cc(C3CC(c4ccco4)=NN3S(=O)(=O)c3ccccc3)c(Cl)nc2c1 (stereo not drawn) | i | -3% | 5 | 2% | 24 | 5.8µM*
C/C(=C(/OCCOc1ccc(Cl)cc1)c1ccc(Cl)cc1Cl)n1ccnc1 | · | · | 3 | · | · | ·
Nc1[nH]c(C(=O)c2ccccc2)c(-c2ccc(Cl)cc2Cl)c1C(=O)NCCC1=CCCCC1 | · | · | -3 | · | · | ·
CC1(C(=O)N/N=C/c2ccc([N+](=O)[O-])o2)CC1(Br)Br (stereo not drawn) | ? | ? | -1 | ? | -90* | 18µM*
CC(=O)Oc1ccc(C(=O)Nc2cc(C)ccc2NC(=O)COc2ccccc2)cc1 | i | -19% | 6 | -21% | -6 | 16µM*
C=CCN1[C@H](C)COc2cccc(N3CCCC3)c2S1(=O)=O | · | · | -1 | · | · | ·
COc1ccc(-c2cc(=O)n(-c3nc4ccccc4[nH]3)[nH]2)cc1 | 21µM* | ? | -13 | ? | -26 | i
COc1ccccc1NC(=O)CSc1nc2n[nH]c(C)c2c(=N)n1-c1ccccc1Cl | ? | -10% | -8 | 13µM* | -5 | 16µM*
COc1ccc(Nc2ncnc3scc(-c4ccc(OC)cc4)c23)cc1 | 4.1µM* | -6% | 5 | 10% | 7 | 3.3µM*
C/C(=N\Nc1ccccc1)c1cccc(N)c1 | i | -13% | -25 | -4% | -4 | i
CCN(CC)S(=O)(=O)c1ccc(OC(C)C)c(NC(=O)C2=COCCO2)c1 | i | 0% | -2 | -1% | -3 | 7.3µM*
CSc1ccc(C2c3[nH]c4ccccc4c3CCN2C(=O)CCC2CCCC2)cc1 (stereo not drawn) | · | 7% | -7 | · | · | ·
Cc1ccc(C)c(S(=O)(=O)/N=C2\C=C(NS(=O)(=O)c3ccccc3)C(=O)c3ccccc32)c1 | ? | -2% | -14 | 6% | -12 | i
CCOC(=O)c1nnn(-c2nc(N3CCCC3)nc(N3CCCC3)n2)c1-c1ccccc1 | ? | · | -2 | -43% | 0 | i
